High-throughput results as filed in PubChem.
A selection: hits, their analogues and other compounds. The true share with any hit is near 3.2%.
aDG glyco up – activators of alpha-DG glycosylation, primary screen, uHTS, Pro5-aDG cells, AlphaScreen. alpha-DG glycosylation AlphaScreen (IIH6); 0% Pro5, 100% B10-LARGE cell signal. activation, % at 10 µM. 360,000 tested, 0.22% active. AID 624168, 2012;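 active = activation of at least 8% versus controls, or a plate z-score of at least 8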;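 also: Pro5 are CHO cells carrying HIG-tagged alpha-DG that lacks glycosylation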
PfG6PD inh – PfG6PD enzyme inhibitors, primary screen, biochemical, fluorescence intensity, uHTS | glucose-6-phosphate dehydrogenase-6-phosphogluconolactonase (Plasmodium falciparum 3D7) | PfGluPho enzyme, NADPH resazurin-diaphorase fluorescence | inhibition, % at 20 µM | 350,000 tested, 0.78% active | AID 504690, 2011;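 active = inhibition reaching at least a set limit at 20 µM in the primary screen, cut at about 59% in these data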;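 also: 0% = DMSO wells with substrate and 100% = DMSO wells lacking glucose-6-phosphate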
H9c2 protect – cardioprotection against H2O2-induced cell death, primary screen, uHTS, H9c2 cells, ATPLite luminescence. AID 588492, 2011. H9c2 cardiomyocytes, H2O2 injury protection, 2 h. 360,000 tested, 0.63% active. protection from H2O2 cell death, % at 20 µM;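 active = compounds giving at least 50% protection of heart cells from peroxide-induced death in the single-dose screen, raw or plate-pattern-corrected value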;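 also: 0% = DMSO wells with peroxide and 100% = DMSO wells without peroxide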
CRFBP-R2 agonist – agonists of CRF-BP/CRF-R2 complex, primary screen, cell-based, HEK293, calcium dye fluorescence, uHTS; CRF-binding protein / CRF receptor 2 complex (human); AID 588473, 2011; calcium dye fluorescence (FLIPR); percent of saturating CRF peptide response; activation, % at 13.2 µM; 350,000 tested, 0.46% active;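 active = activation of at least 50%, plus an integration ratio under a set limit after plate pattern correction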;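 also: plate controls were neutral control wells without compound for no effect and CRF at EC100 for full effect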
CRFR2-BP antag – antagonists of CRF-BP/CRF-R2 complex, primary screen, cell-based, HEK293, calcium dye fluorescence, uHTS. AID 588475, 2011. 350,000 tested, 0.59% active. CRF-induced calcium fluorescence. inhibition, % at 11.8 µM;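 active = inhibition of the ligand-induced calcium signal above about 50% at the single tested concentration, limit read from the data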
FAS TE block – FAS thioesterase domain inhibitors, primary screen, biochemical, fluorescence intensity, uHTS | inhibition, % at 15 µM | Fatty acid synthase (Homo sapiens), P49327 | recombinant FAS-TE, OMFH fluorogenic substrate, fluorescence endpoint | 360,000 tested, 0.67% active;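 active = compounds whose normalised, plate-corrected inhibition of enzyme fluorescence in the single-dose primary screen is 50% or more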;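 also: 0% = DMSO with enzyme and 100% = substrate without enzyme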
* = called active by the depositor.

For CC1CCc2sc(C(=O)N/N=C/c3ccc(O)cc3)cc2C1 (stereo unspecified) the results were aDG glyco up 0, PfG6PD inh 4, H9c2 protect -10, CRFBP-R2 agonist -1, CRFR2-BP antag -27 and FAS TE block 27.
For COCC(=O)Nc1cc(C)cn(Cc2ccccc2Cl)c1=O the results were aDG glyco up 0, PfG6PD inh -8, H9c2 protect 8, CRFBP-R2 agonist 1, CRFR2-BP antag -7 and FAS TE block -5.
`NC1=NC[C@@H](CC2CCCCC2)N1CCc1cc(C(F)(F)F)cc(C(F)(F)F)c1` gave aDG glyco up 0, PfG6PD inh 22, H9c2 protect -49, CRFBP-R2 agonist 78*, CRFR2-BP antag -34 and FAS TE block -135.
For COc1ccc(NC(=O)NCCCN2CCc3ccccc3C2)cc1 the results were aDG glyco up 0, PfG6PD inh 0, H9c2 protect 8, CRFBP-R2 agonist -2, CRFR2-BP antag 52* and FAS TE block -2.
For Cc1cccc(C)c1C(=O)N[C@@H](Cc1ccccc1)C(=O)O the results were aDG glyco up 0, PfG6PD inh -15, H9c2 protect 2, CRFBP-R2 agonist 0, CRFR2-BP antag -1 and FAS TE block -12.
COc1ccc(Nc2nc(Nc3ccc(OC)cc3OC)nc(N3CCN(C)CC3)n2)c(OC)c1 was read as aDG glyco up -1, PfG6PD inh 14, H9c2 protect 64*, CRFBP-R2 agonist -1, CRFR2-BP antag 4 and FAS TE block 10.
`CN1CCN(C(c2cccnc2)c2ccc3cccnc3c2O)CC1` (stereo unspecified) gave aDG glyco up 0, PfG6PD inh 5, H9c2 protect 62*, CRFBP-R2 agonist -1, CRFR2-BP antag -1 and FAS TE block -7.
Cc1cccc(/C=N/n2c(C)nc3ccccc3c2=O)c1 was read as aDG glyco up 0, PfG6PD inh -1, H9c2 protect 0, CRFBP-R2 agonist 0, CRFR2-BP antag 3 and FAS TE block -1.
Screening COc1ccccc1C(=O)NC(=O)COC(=O)CN1C(=O)NC(C)(C)C1=O returned aDG glyco up 0, PfG6PD inh -6, H9c2 protect 6, CRFBP-R2 agonist -2, CRFR2-BP antag 10 and FAS TE block -8.
Screening CN(CC(=O)Nc1ccccc1Cl)C(=O)CCc1nc2ccccc2c(=O)[nH]1 returned aDG glyco up 0, PfG6PD inh 22, H9c2 protect 64*, CRFBP-R2 agonist -1, CRFR2-BP antag 18 and FAS TE block -6.
For COc1ccc(N2C(=O)c3cccc4c(N(C)CCO)ccc(c34)C2=O)cc1 the results were aDG glyco up 0, PfG6PD inh 17, H9c2 protect 13, CRFBP-R2 agonist 77*, CRFR2-BP antag -57 and FAS TE block -48.
`Cc1ccc(CNC(=O)c2oc3ccc(S(=O)(=O)N4CCOCC4)cc3c2C)cc1` gave aDG glyco up 0, PfG6PD inh 2, H9c2 protect 51*, CRFBP-R2 agonist -2, CRFR2-BP antag -30 and FAS TE block 9.
Screening c1ccc(-c2nc(-n3ccnc3)nc(-n3ccnc3)n2)cc1 returned aDG glyco up 0, PfG6PD inh 19, H9c2 protect 74*, CRFBP-R2 agonist 1, CRFR2-BP antag -7 and FAS TE block -1.
COc1ccc(C(=O)Nc2ccnn2C2CCN(C(=O)c3cnsn3)CC2)cc1 was read as aDG glyco up 0, PfG6PD inh -7, H9c2 protect 0, CRFBP-R2 agonist -2, CRFR2-BP antag 8 and FAS TE block -2.
Screening Cc1[nH]c2ccccc2c1SCCNC(=O)c1ccc(S(=O)(=O)N2CCCC2)cc1 returned aDG glyco up 0, PfG6PD inh 15, H9c2 protect -1, CRFBP-R2 agonist -4, CRFR2-BP antag 114* and FAS TE block 10.
`O=c1[nH]c(C2CCN(S(=O)(=O)Cc3ccccc3)CC2)nc2c1nnn2Cc1cccc(Cl)c1` gave aDG glyco up 0, PfG6PD inh -15, H9c2 protect -4, CRFBP-R2 agonist 5, CRFR2-BP antag 7 and FAS TE block 14.
Screening Cc1onc(-c2ccccc2)c1CNC(=O)CN1C(=O)c2ccccc2C1=O returned aDG glyco up 0, PfG6PD inh -3, H9c2 protect 3, CRFBP-R2 agonist 1, CRFR2-BP antag 109* and FAS TE block -1.
For COc1ccc(N(C(=O)c2ccco2)C(C(=O)NC2CCCC2)c2ccc(C)cc2)c(OC)c1 (stereo unspecified) the results were aDG glyco up 0, PfG6PD inh -1, H9c2 protect -2, CRFBP-R2 agonist 0, CRFR2-BP antag -1 and FAS TE block 25.
`CN(Cc1nccs1)C(=O)c1ccc(OC2CCN(Cc3ccccn3)CC2)cc1` gave aDG glyco up 0, PfG6PD inh -9, H9c2 protect -1, CRFBP-R2 agonist 1, CRFR2-BP antag 3 and FAS TE block -8.
`COc1cccc(/C=N/NC(=O)C(=O)N/N=C/c2cccc(OC)c2O)c1O` gave aDG glyco up 1, PfG6PD inh -16, H9c2 protect 66*, CRFBP-R2 agonist 1, CRFR2-BP antag -8 and FAS TE block 5.
`CCCCON1C(=O)c2cccc3cccc(c23)C1=O` gave aDG glyco up 0, PfG6PD inh 5, H9c2 protect 13, CRFBP-R2 agonist 0, CRFR2-BP antag 99* and FAS TE block 5.
`CCOc1ccc(C(=O)c2cc([N+](=O)[O-])ccc2N2CCOCC2)cc1` gave aDG glyco up 0, PfG6PD inh 0, H9c2 protect -3, CRFBP-R2 agonist 2, CRFR2-BP antag 27 and FAS TE block 47.
`COc1ccc(/C=C2\CC/C(=C\c3ccc(OC)cc3OC)C2=O)c(OC)c1` gave aDG glyco up 0, PfG6PD inh 10, H9c2 protect -5, CRFBP-R2 agonist 88*, CRFR2-BP antag -84 and FAS TE block 15.
For O=C(CN1CCCc2ccccc21)N/N=C/c1ccc(O)cc1O the results were aDG glyco up 0, PfG6PD inh -14, H9c2 protect 52*, CRFBP-R2 agonist 0, CRFR2-BP antag 14 and FAS TE block 2.
Screening CC1=NN(c2ccccc2)C(c2ccco2)C1 (stereo unspecified) returned aDG glyco up 0, PfG6PD inh -12, H9c2 protect -1, CRFBP-R2 agonist -2, CRFR2-BP antag 7 and FAS TE block -5.
`CCN(CC)c1ccc(/C=C2\C(=O)c3ccc(C(=O)O)cc3C2=O)cc1` gave aDG glyco up 0, PfG6PD inh -7, H9c2 protect -16, CRFBP-R2 agonist 248*, CRFR2-BP antag -243 and FAS TE block -9.
